# Source: PubChem BioAssay (EPA / NIEHS)
# Records with an inconclusive call do not appear. More than one record can exist for a structure, and the calls need not agree. Active and inactive are the calls of the source. How the source made its calls: active means hit-call score of the fitted dose curve at least 0.9, where 1 is the maximum; inconclusive means response in the unintended direction; inactive means score below 0.9.
# How the values were obtained:
# [1] = molecular target: rat Peripheral-type Benzodiazepine Receptor (PBR), Tspo (gene 24230) (UniProt P16257); assay: NVS_MP_rPBR: NovaScreen (NVS) Membrane Protein Assay for rat Peripheral-type Benzodiazepine Receptor (PBR) (AID 2283335)
# Sequence of rat Peripheral-type Benzodiazepine Receptor (PBR), Tspo (gene 24230) (P16257 whole entry, looked up): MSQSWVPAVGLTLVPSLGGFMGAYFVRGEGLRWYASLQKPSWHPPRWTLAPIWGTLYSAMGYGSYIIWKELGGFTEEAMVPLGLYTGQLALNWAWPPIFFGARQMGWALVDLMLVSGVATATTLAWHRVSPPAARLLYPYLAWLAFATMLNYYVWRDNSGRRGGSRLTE
# Outline: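 Rat kidney membranes; radioligand binding with displacement, filter-based scintillation counting, 1 h incubation. Primary screen in duplicate at 25 uM, actives followed in concentration series; loss of binding vs DMSO.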
# [2] = molecular target: human Androgen Receptor (AR), AR (gene 367) (UniProt P10275); assay: NVS_NR_hAR: NovaScreen (NVS) Nuclear Receptor Binding Assay for human Androgen Receptor (AR) (AID 2283332)
# Sequence of human Androgen Receptor (AR), AR (gene 367) (P10275 whole entry, looked up): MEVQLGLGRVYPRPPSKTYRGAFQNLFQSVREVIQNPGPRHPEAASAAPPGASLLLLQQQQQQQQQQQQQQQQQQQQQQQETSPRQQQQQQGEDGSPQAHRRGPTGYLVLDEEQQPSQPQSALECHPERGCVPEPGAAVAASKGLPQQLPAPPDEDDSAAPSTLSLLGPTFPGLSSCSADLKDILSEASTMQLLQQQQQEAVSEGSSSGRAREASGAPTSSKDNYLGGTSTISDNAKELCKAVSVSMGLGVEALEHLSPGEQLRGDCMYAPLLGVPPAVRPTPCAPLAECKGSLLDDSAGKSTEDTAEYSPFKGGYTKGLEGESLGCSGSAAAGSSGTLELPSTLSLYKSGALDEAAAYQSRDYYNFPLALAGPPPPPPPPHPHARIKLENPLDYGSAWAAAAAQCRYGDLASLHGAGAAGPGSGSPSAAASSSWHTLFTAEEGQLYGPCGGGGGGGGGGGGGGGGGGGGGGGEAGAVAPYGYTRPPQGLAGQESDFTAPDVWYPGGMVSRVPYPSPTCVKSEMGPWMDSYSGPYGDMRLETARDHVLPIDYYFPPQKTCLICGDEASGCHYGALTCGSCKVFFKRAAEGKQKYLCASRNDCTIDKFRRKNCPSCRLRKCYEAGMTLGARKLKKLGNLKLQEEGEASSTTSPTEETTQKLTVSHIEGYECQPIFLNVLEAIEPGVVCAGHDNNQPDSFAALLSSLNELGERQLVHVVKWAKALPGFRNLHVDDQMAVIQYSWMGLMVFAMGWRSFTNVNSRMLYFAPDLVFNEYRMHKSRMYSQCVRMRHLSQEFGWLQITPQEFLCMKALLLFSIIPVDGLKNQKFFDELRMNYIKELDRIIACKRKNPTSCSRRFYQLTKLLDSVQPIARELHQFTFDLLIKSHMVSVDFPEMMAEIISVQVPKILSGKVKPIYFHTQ
# Procedure: NVS_NR_hAR is a biochemical, single-readout assay that uses extracted gene-proteins from LnCAP in a cell-free assay. Measurements were taken 20 hours after chemical dosing in a 96-well plate.NVS_NR_hAR is one of one assay component(s) measured or calculated from the NVS_NR_hAR assay. It is designed to make measurements of radioligand binding, a form of binding reporter, as detected with scintillation counting signals by Lysate-based radiodetection technology.Data from the assay component NVS_NR_hAR was analyzed into 1 assay endpoint. This assay endpoint, NVS_NR_hAR, was analyzed in the positive analysis fitting direction relative to DMSO as the negative control and baseline of activity. Using a type of binding reporter, loss-of-signal activity can be used to understand changes in the binding as they relate to the gene AR. Furthermore, this assay endpoint can be referred to as a primary readout, because the performed assay has only produced 1 assay endpoint. To generalize the intended target to other relatable targets, this assay endpoint is annotated to the nuclear receptor intended target family, where the subfamily is steroidal.
# Binding assays used specific radioligands (tritiated, iodinated) with non-radioactive competitive displacement ligands in agonist or antagonist protocols (as indicated) and various reference compounds and inhibitors to titrate specific binding to receptors and transporters. Most enzyme assays (CYPs, kinases, phosphatases, proteases, HDACs) used recombinant protein and specific substrates (fluorescence mostly, some colorimetric and radioactive) and inhibitors, followed by a biochemical separation of substrate and product. All assays for the biochemical HTS were initially run in duplicate at a single concentration (10 uM for CYP450 assays and 25 uM for all others). […] Each assay was run with positive and negative controls, and concurrent controls on every plate. […]
# [3] = molecular target: chimpanzee Androgen Receptor (AR), AR (gene 747460) (UniProt O97775); assay: NVS_NR_cAR: NovaScreen (NVS) Nuclear Receptor Binding Assay for chimpanzee Androgen Receptor (AR) (AID 2283346);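 further: a loss of bound radioligand signal versus DMSO counts as binding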
# Sequence of chimpanzee Androgen Receptor (AR), AR (gene 747460) (O97775 whole entry, looked up): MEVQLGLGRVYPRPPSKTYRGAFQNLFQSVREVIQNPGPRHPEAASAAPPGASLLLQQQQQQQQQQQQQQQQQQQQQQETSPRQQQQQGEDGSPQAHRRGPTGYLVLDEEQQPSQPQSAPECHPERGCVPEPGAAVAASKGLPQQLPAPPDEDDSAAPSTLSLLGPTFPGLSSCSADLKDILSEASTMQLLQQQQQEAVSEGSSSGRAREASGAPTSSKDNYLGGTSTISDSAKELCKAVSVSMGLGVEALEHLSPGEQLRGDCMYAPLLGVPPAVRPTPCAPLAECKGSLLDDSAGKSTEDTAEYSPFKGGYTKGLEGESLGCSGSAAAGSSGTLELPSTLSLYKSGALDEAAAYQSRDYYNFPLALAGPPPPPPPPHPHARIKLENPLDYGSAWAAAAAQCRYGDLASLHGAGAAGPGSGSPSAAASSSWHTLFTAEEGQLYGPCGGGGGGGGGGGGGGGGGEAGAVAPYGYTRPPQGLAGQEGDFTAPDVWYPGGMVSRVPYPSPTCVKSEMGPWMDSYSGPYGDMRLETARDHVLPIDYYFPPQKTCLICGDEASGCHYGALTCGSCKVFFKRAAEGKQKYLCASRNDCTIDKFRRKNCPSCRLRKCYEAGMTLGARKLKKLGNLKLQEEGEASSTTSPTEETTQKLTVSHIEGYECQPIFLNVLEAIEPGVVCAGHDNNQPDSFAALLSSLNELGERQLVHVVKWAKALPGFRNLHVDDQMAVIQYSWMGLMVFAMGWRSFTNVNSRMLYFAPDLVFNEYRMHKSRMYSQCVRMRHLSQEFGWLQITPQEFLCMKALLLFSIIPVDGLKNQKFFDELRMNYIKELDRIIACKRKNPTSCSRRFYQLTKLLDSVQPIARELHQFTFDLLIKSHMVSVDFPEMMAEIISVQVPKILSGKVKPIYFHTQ
# Outline: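 Cell-free competition binding with insect-cell (Sf9/Sf21) extracted chimpanzee AR; scintillation signal from lysate at 72 h. Screened in duplicate at 25 uM, then concentration-response for actives; fitting relative to DMSO.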
# NCBI gene 100848466 = assay: NVS_NR_bPR: NovaScreen (NVS) Nuclear Receptor Binding Assay for bovine Progextron Receptor (PR) (AID 2283343);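 further: actives lower bound radioligand signal below DMSO meaning displacement of the label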
# Outline: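 Membranes from bovine uterus; radiolabelled ligand plus test chemical; 18 h; scintillation read-out. Activity = signal loss vs DMSO. Primary: 25 uM, duplicate; secondary: concentration series.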
# [4] = NVS_IC_rCaBTZCHL: NovaScreen (NVS) Ion Channel Assay for Calcium Channel, Type L, Benzothiazepine Site (CaBTZCHL) (AID 2283337)
# Outline: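 Scintillation counting of filter-bound radioligand gave the read-out, with reduced binding versus DMSO scored as activity. Membranes came from rat cortex and were read 1.5 h after compound addition. Chemicals were screened first in duplicate at 25 uM.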
# [5] = molecular target: bovine Estrogen Receptor (ER), ESR1 (gene 407238) (UniProt P49884); assay: NVS_NR_bER: NovaScreen (NVS) Nuclear Receptor Binding Assay for bovine Estrogen Receptor (ER) (AID 2283345);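 further: actives lower the bound radioligand count which means they displace the ER ligand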
# Sequence of bovine Estrogen Receptor (ER), ESR1 (gene 407238) (P49884 whole entry, looked up): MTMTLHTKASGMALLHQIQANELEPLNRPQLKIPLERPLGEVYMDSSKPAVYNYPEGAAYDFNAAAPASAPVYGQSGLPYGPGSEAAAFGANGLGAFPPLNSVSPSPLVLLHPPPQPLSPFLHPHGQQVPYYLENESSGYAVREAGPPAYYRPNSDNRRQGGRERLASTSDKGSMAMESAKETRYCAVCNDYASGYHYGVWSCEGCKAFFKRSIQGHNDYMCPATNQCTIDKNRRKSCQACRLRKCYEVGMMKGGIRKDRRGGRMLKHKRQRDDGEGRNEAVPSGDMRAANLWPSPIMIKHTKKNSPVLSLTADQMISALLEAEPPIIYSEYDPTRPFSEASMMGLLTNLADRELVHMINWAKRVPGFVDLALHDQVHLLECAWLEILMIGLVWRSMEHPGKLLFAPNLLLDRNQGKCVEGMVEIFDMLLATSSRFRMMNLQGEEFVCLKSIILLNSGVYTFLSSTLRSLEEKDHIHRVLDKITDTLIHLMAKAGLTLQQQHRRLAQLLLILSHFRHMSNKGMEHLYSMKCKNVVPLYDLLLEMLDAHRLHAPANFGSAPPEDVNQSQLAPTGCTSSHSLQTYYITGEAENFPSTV
# Outline: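 Bovine uterine membranes; tritiated or iodinated radioligand; competitive displacement; 18 h; scintillation read; DMSO negative control; 25 uM duplicates, then concentration series for actives.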
# [6] = molecular target: rat Glutamate, MK-801 Agonist Site (GluNMDA_MK801), Grin1 (gene 24408) (UniProt P35439); assay: NVS_LGIC_rGluNMDA_MK801_Agonist: NovaScreen (NVS) Ligand-Gated Ion Channel Assay for rat Glutamate, MK-801 Agonist Site (GluNMDA_MK801) (AID 2283340)
# Procedure: NVS_LGIC_rGluNMDA_MK801_Agonist is a biochemical, single-readout assay that uses extracted gene-proteins from Rat forebrain membranes in a tissue-based cell-free assay. Measurements were taken 1.5 hours after chemical dosing in a 48-well plate.NVS_LGIC_rGluNMDA_MK801_Agonist is one of one assay component(s) measured or calculated from the NVS_LGIC_rGluNMDA_MK801_Agonist assay. It is designed to make measurements of radioligand binding, a form of binding reporter, as detected with scintillation counting signals by Filter-based radiodetection technology.Data from the assay component NVS_LGIC_rGluNMDA_MK801_Agonist was analyzed into 1 assay endpoint. This assay endpoint, NVS_LGIC_rGluNMDA_MK801_Agonist, was analyzed in the positive analysis fitting direction relative to DMSO as the negative control and baseline of activity. Using a type of binding reporter, gain-of-signal activity can be used to understand changes in the binding as they relate to the gene Grin1. Furthermore, this assay endpoint can be referred to as a primary readout, because the performed assay has only produced 1 assay endpoint. To generalize the intended target to other relatable targets, this assay endpoint is annotated to the ion channel intended target family, where the subfamily is ligand-gated ion channel.
# Binding assays used specific radioligands (tritiated, iodinated) with non-radioactive competitive displacement ligands in agonist or antagonist protocols (as indicated) and various reference compounds and inhibitors to titrate specific binding to receptors and transporters. Most enzyme assays (CYPs, kinases, phosphatases, proteases, HDACs) used recombinant protein and specific substrates (fluorescence mostly, some colorimetric and radioactive) and inhibitors, followed by a biochemical separation of substrate and product. All assays for the biochemical HTS were initially run in duplicate at a single concentration (10 uM for CYP450 assays and 25 uM for all others). […]
# [7] = test system: guinea pig Histamine Receptor (H2), gene 100729734; assay: NVS_GPCR_gH2: NovaScreen (NVS) G Protein-Coupled Receptor Assay for guinea pig Histamine Receptor (H2) (AID 2283342)
# Outline: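 Radioligand displacement on guinea pig striatal membranes, 1 h after dosing, filter-based scintillation counting; loss of signal versus DMSO. Single-point screen at 25 uM in duplicate, then concentration-response up to 50 uM.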
# [8] = molecular target: bovine Gamma-Aminobutyric Acid Type A Receptor Agonist (GABAR Agonist), GABRA1 (gene 780973) (UniProt P08219); assay: NVS_LGIC_bGABAR_Agonist: NovaScreen (NVS) Ligand-Gated Ion Channel Assay for bovine Gamma-Aminobutyric Acid Type A Receptor Agonist (GABAR Agonist) (AID 2283338)
# Sequence of bovine Gamma-Aminobutyric Acid Type A Receptor Agonist (GABAR Agonist), GABRA1 (gene 780973) (P08219 whole entry, looked up): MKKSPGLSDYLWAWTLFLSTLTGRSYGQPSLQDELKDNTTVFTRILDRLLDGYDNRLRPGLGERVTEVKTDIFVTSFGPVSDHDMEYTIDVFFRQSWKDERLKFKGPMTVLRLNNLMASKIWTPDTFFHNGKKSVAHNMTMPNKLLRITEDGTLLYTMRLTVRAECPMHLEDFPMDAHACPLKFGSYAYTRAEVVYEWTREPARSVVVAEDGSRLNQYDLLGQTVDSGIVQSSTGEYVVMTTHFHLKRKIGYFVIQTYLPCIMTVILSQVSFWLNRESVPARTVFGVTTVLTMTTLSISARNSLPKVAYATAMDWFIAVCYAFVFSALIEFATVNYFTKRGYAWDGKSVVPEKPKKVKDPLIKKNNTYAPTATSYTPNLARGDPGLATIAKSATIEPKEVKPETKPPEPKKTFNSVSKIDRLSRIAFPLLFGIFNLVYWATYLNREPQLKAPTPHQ
# Procedure: NVS_LGIC_bGABAR_Agonist is a biochemical, single-readout assay that uses extracted gene-proteins from Bovine cerebellar membranes in a tissue-based cell-free assay. Measurements were taken 1 hour after chemical dosing in a 48-well plate.NVS_LGIC_bGABAR_Agonist is one of one assay component(s) measured or calculated from the NVS_LGIC_bGABAR_Agonist assay. It is designed to make measurements of radioligand binding, a form of binding reporter, as detected with scintillation counting signals by Filter-based radiodetection technology.Data from the assay component NVS_LGIC_bGABAR_Agonist was analyzed into 1 assay endpoint. This assay endpoint, NVS_LGIC_bGABAR_Agonist, was analyzed in the positive analysis fitting direction relative to DMSO as the negative control and baseline of activity. Using a type of binding reporter, gain-of-signal activity can be used to understand changes in the binding as they relate to the gene GABRA1. Furthermore, this assay endpoint can be referred to as a primary readout, because the performed assay has only produced 1 assay endpoint. To generalize the intended target to other relatable targets, this assay endpoint is annotated to the ion channel intended target family, where the subfamily is ligand-gated ion channel. […]
# [9] = molecular target: Voltage-gated inwardly rectifying potassium channel KCNH2 (Homo sapiens) (UniProt Q12809); assay: NVS_IC_hKhERGCh: NovaScreen (NVS) Ion Channel Assay for human Potassium Channel ERG (KhERGCh) (AID 2283333)
# Sequence of Voltage-gated inwardly rectifying potassium channel KCNH2 (Homo sapiens) (Q12809 whole entry, looked up): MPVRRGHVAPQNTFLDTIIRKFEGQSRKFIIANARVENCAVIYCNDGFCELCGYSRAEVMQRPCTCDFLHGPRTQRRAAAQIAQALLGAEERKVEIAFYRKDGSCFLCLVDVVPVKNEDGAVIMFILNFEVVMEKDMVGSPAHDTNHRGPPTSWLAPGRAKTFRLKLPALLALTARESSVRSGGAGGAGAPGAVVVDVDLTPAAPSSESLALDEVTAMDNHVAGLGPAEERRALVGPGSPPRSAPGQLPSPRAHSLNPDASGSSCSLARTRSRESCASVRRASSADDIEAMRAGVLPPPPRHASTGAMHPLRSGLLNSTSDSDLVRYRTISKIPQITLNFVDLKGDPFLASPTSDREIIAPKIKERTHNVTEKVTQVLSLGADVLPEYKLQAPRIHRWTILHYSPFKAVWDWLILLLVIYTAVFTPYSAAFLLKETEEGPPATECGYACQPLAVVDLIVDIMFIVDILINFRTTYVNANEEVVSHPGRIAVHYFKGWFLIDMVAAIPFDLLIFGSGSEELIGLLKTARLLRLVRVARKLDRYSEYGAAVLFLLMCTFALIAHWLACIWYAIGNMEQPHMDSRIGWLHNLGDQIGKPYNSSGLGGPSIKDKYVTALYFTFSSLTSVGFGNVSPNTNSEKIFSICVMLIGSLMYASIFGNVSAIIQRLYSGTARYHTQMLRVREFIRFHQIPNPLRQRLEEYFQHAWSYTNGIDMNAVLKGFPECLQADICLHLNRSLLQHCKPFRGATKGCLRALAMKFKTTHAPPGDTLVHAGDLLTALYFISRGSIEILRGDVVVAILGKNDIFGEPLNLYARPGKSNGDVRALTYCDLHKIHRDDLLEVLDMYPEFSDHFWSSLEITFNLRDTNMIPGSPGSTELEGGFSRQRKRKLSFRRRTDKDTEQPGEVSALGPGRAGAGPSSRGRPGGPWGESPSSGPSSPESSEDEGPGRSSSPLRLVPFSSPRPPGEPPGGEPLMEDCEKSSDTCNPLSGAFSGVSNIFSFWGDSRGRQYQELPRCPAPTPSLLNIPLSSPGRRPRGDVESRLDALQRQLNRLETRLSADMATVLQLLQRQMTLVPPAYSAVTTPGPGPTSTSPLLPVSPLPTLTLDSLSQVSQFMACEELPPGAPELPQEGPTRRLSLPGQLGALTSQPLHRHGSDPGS
# Outline: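 Cell-free radioligand competition binding on hERG protein extracted from CHO cells, read by filter-based scintillation counting 0.75 h after dosing. Primary screen at 25 uM in duplicate, actives followed in concentration series. Signal loss fitted versus DMSO.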
smiles,measurement,setting,value
CC(C)c1c(C(=O)Nc2ccccc2)c(-c2ccccc2)c(-c2ccc(F)cc2)n1CC[C@@H](O)C[C@@H](O)CC(=O)O,AC50,[1],0.729 µM (active)
CCCCCc1ccc(O)cc1,outcome,[1],inactive
CC(C)(c1ccc(Oc2ccc(N)cc2)cc1)c1ccc(Oc2ccc(N)cc2)cc1,AC50,[2],9 µM (active)
same,outcome,[3],inactive
CN(Cc1cnc2nc(N)nc(N)c2n1)c1ccc(C(=O)N[C@@H](CCC(=O)O)C(=O)O)cc1,outcome,[2],inactive
CCCCCCCCCCCCOS(=O)(=O)O,AC50,NCBI gene 100848466,25.5 µM (active)
COc1cc(OC)nc(NC(=O)NS(=O)(=O)Nc2ccccc2C(=O)N(C)C)n1,outcome,[1],inactive
C/C=C/C(=O)C1=C(C)CCCC1(C)C,AC50,[1],16.8 µM (active)
c1cnc2c(c1)ccc1cccnc12,outcome,[1],inactive
O=C(NCc1ncc(C(F)(F)F)cc1Cl)c1c(Cl)cccc1Cl,AC50,[1],0.005 µM (active)
CCCCCCCCCCCC,AC50,[1],5.18 µM (active)
CCCCCCCC(OC)OC,outcome,[1],inactive
NC(=NCCCCCCN=C(N)/N=C(\N)Nc1ccc(Cl)cc1)/N=C(\N)Nc1ccc(Cl)cc1,AC50,[4],8.58 µM (active)
same,outcome,[5],inactive
CCCCCCCCCCCCCCCCCC[N+](C)(C)Cc1ccccc1,AC50,[1],12.5 µM (active)
same,outcome,[4],inactive
N=C(N)c1ccc(OCCCCCOc2ccc(C(=N)N)cc2)cc1,AC50,[4],2.33 µM (active)
same,AC50,[6],35.8 µM (active)
same,AC50,[7],6.98 µM (active)
same,outcome,[5],inactive
CN(C)CCOC(c1ccccc1)c1ccccc1,AC50,[4],5.8 µM (active)
same,outcome,[8],inactive
same,outcome,[6],inactive
same,AC50,[7],4.71 µM (active)
C=C(c1ccc(C(=O)O)cc1)c1cc2c(cc1C)C(C)(C)CCC2(C)C,outcome,[5],inactive
CCCCc1oc2ccccc2c1C(=O)c1cc(I)c(OCCN(CC)CC)c(I)c1,AC50,[1],10.9 µM (active)
same,AC50,[4],1.81 µM (active)
same,AC50,[7],9.85 µM (active)
C=CC(=O)OCC(CO)(COCC(COC(=O)C=C)(COC(=O)C=C)COC(=O)C=C)COC(=O)C=C,outcome,[5],inactive
C=CC(C)(CCC=C(C)C)OC(C)=O (stereo not drawn),outcome,[4],inactive
same,AC50,[5],17.1 µM (active)
CC(C)[C@@H]1CC[C@@H](C)C[C@H]1O,AC50,[2],13.1 µM (active)
same,AC50,[3],0.376 µM (active)
CN(C)c1ccc(C(=C2C=CC(=[N+](C)C)C=C2)c2ccccc2)cc1,AC50,[1],8.3 µM (active)
O=C(CCCN1CCC(O)(c2ccc(Cl)cc2)CC1)c1ccc(F)cc1,outcome,[9],inactive
same,AC50,[4],2.55 µM (active)
same,outcome,[8],inactive
same,outcome,[6],inactive
same,AC50,[7],1.65 µM (active)
Oc1c(Cl)cc(Cl)cc1Sc1cc(Cl)cc(Cl)c1O,outcome,[5],inactive
CCC1CO1 (stereo not drawn),AC50,[3],5 µM (active)
CCCCCCOC(=O)c1ccc(O)cc1,AC50,[5],13 µM (active)
COC1=CC(=O)C[C@@H](C)[C@]12Oc1c(Cl)c(OC)cc(OC)c1C2=O,outcome,[5],inactive
CCc1ccccc1O,outcome,[5],inactive
C[C@]12CC[C@@H]3c4ccc(O)cc4CC[C@H]3[C@@H]1C[C@@H](O)[C@@H]2O,outcome,[3],inactive
O=C(Nc1cccc([N+](=O)[O-])c1)c1cc2ccccc2cc1O,outcome,[5],inactive
Nc1cc(Cl)c(-c2cc(Cl)c(N)cc2Cl)cc1Cl,outcome,[5],inactive
CCCCCC(C)OC(=O)COc1ccc(Cl)c2cccnc12 (stereo not drawn),outcome,[5],inactive
CCOC(=O)c1nc(C(Cl)(Cl)Cl)n(-c2ccc(Cl)cc2Cl)n1,outcome,[5],inactive
O=C1OC2(c3ccccc31)c1cc(I)c(O)c(I)c1Oc1c2cc(I)c(O)c1I,AC50,[3],21.6 µM (active)
same,outcome,[3],inactive
C[C@]12CC[C@@H]3c4ccc(O)cc4CC[C@H]3[C@@H]1CC[C@@H]2OC(=O)CCC1CCCC1,AC50,[5],0.0684 µM (active)
O=C1Cc2ccccc2N1c1c(Cl)cccc1Cl,outcome,[5],inactive
O=C(c1cc(O)c(O)c(O)c1)c1ccc(O)c(O)c1O,outcome,[5],inactive
COc1ccccc1NC(=O)c1cc2ccccc2cc1O,outcome,[5],inactive
c1ccc(CNc2ncnc3c2ncn3C2CCCCO2)cc1 (stereo not drawn),outcome,[5],inactive
Cc1cc(C(=C2C=CC(=Nc3ccc(S(=O)(=O)O)cc3)C=C2)c2ccc(Nc3ccc(S(=O)(=O)O)cc3)cc2)cc(S(=O)(=O)O)c1N,AC50,[3],15.5 µM (active)
CCCCCCCCCCCCOC(=O)c1cc(O)c(O)c(O)c1,outcome,[5],inactive
NCc1cccc(CN)c1,outcome,[5],inactive
CCCCCCCCCCCC[N+](C)(C)CCCCCCCCCCCC,outcome,[5],inactive
CCCCCCc1ccc(N)cc1,outcome,[5],inactive
CC1=CC(=O)c2ccccc2C1=O,outcome,[5],inactive
Oc1ccc(Cc2ccccc2O)cc1,outcome,[5],inactive
